The full ranking holds about 33,000 sequences; the median of “E-score (-0.5 to 0.5)” is about -0.043, and the highest 2% start at about 0.37. The entries come from a sample that favours the highest values as a whole.
Molecular target: T1, Upc2 (UniProt Q12151)
T1 sequence: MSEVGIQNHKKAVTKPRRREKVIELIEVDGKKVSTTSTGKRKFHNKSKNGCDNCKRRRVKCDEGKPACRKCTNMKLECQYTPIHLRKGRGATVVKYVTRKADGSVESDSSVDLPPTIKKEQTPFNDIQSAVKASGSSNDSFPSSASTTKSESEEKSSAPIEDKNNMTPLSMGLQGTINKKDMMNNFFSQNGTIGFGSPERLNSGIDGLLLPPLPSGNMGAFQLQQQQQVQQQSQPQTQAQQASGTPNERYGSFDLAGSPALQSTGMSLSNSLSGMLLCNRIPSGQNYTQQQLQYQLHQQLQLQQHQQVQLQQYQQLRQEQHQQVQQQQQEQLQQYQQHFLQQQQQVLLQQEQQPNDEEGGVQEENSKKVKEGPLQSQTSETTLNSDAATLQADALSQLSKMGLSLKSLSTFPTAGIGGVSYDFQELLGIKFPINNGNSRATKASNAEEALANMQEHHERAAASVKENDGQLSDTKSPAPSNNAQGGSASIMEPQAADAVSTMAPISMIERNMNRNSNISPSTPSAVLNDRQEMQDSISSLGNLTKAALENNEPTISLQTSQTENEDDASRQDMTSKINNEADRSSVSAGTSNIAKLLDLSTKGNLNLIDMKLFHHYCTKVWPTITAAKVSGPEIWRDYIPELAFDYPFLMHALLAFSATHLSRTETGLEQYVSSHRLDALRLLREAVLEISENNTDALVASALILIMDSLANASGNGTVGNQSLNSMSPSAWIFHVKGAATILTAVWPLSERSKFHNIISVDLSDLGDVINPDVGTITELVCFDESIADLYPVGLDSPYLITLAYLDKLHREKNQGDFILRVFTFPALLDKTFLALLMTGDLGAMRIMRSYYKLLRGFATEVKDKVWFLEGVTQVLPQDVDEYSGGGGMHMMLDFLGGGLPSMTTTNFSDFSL
Test: PBM E-score (8-mer binding enrichment) (E-score (-0.5 to 0.5)); higher = stronger / more preferred TF binding
Conditions: protein concentration: 200 nM; construct: GST-full length
Procedure, shortened: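 Each ungapped eight-base word and its reverse complement, pooled, received an E-score from the Universal PBM Analysis Suite. Underlying scans, normalised with masliner, recorded fluorescent anti-GST bound to GST-tagged yeast transcription factors. These were applied at about 100-200 nM to universal all-10-mer Agilent arrays double-stranded by primer extension.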

In order of rising “PBM E-score” value:
1. GGCGTCCA  -0.398
2. AGGACAGA  -0.347
3. GCCTGCCA  -0.317
4. CCTAGCGA  -0.299
5. AGGACTTG  -0.287
6. CAGATCAC  -0.266
7. AGACCCTG  -0.259
8. ATCGCAAG  -0.255
9. CAATAGAA  -0.241
10. GACCAAGC  -0.234
11. CTGTTGGC  -0.209
12. CCATGGAC  -0.201
13. CTAAGCTC  -0.201
14. ATTGTATC  -0.2
15. CCTACGCA  -0.196
16. CCCCTCTC  -0.185
17. AGCATTAT  -0.183
18. TCAGCCAA  -0.177
19. TCCACTCA  -0.17
20. AGGCCAAG  -0.17
21. AGAGCATG  -0.17
22. CTGCGACC  -0.164
23. CATCGTCA  -0.163
24. ATCACAGA  -0.155
25. GATCGTCC  -0.151
26. GGAAGAAA  -0.136
27. AACAGTTA  -0.135
28. CCGAACCA  -0.127
29. ATGAGTGG  -0.126
30. ACTGTAGG  -0.117
31. AGCAGCAC  -0.113
32. TAGGCAAA  -0.108
33. CAACGCTG  -0.0985
34. GAGCAGCA  -0.098
35. CCCTTCGG  -0.0969
36. ATTTTGCA  -0.0911
37. CTATAGCA  -0.0859
38. ACAGAGCG  -0.0821
39. AGAATCAG  -0.0805
40. GACGACAC  -0.079
41. ATCTGTAA  -0.0759
42. CTAAGAGA  -0.0721
43. TCCGGGAA  -0.0708
44. CTCCTATA  -0.0688
45. CATCGTCC  -0.0591
46. CTTACAGC  -0.0579
47. CTATCGAA  -0.056
48. AGTGAGAC  -0.0557
49. AATCGTCC  -0.0549
50. AACATCCA  -0.0529
51. ACCAAACC  -0.0475
52. CACAAACA  -0.0461
53. CTATCGTC  -0.0375
54. CAGTGCTA  -0.0362
55. AGTCTTTC  -0.0324
56. AGCTGTAT  -0.0312
57. CCCAAGCG  -0.031
58. GAGGGAAC  -0.0277
59. ATATAGCA  -0.0248
60. GAACATCA  -0.0243
61. GAATTAGC  -0.0225
62. GAGGGGGA  -0.0209
63. GGATCGCC  -0.0204
64. ATCGACAG  -0.0101
65. TCTCCTAA  -0.00947
66. ATGTTAGG  -0.00946
67. CCTCGATA  -0.0083
68. AGAGGCAC  -0.00593
69. AACACAGA  -0.00201
70. GGACCTTA  0.00047
71. ATGTGAAC  0.00151
72. GCCTCGAA  0.00343
73. CATCGTGA  0.0225
74. ATGTCCTA  0.0227
75. TATCGTGA  0.0236
76. ACCGGCCC  0.0253
77. ACCTGGAA  0.0285
78. ACATTCGA  0.0307
79. CATCACGG  0.0314
80. ACTCTATA  0.0319
81. ACATTCGG  0.0333
82. AATAAGTA  0.0339
83. GTGCTCGA  0.0349
84. GTCGAGTA  0.0357
85. CACGACAA  0.0377
86. ATATCGTG  0.0382
87. TTCGACAA  0.0423
88. AGTTCGAA  0.0491
89. CACGACAG  0.0499
90. GATCGTGC  0.0519
91. AATCGTCT  0.0582
92. CCGAACCG  0.0623
93. ACCTCGTC  0.0626
94. CAATCTTA  0.065
95. GACGACAA  0.0707
96. TCGCACGA  0.0732
97. GATTAGCC  0.0747
98. TATCGTCA  0.0773
99. GCCAATAC  0.0787
100. CGCAAACA  0.0866
101. ATATCGTC  0.0922
102. CGCTATTC  0.102
103. CCAAAACG  0.114
104. CACGACAC  0.114
105. CGCAAGCG  0.115
106. CCCTCGTC  0.122
107. CACGTTAA  0.131
108. GCCTCGGA  0.135
109. TGCGACAA  0.141
110. GTATCGAA  0.142
111. ATTTACGC  0.154
112. GACGTTAA  0.154
113. GGCGTTAA  0.161
114. GCGAACCA  0.164
115. GTTTACAA  0.164
116. AGCGACAT  0.177
117. CCCTCGGA  0.195
118. ACCGACAT  0.199
119. ACCTCGTG  0.2
120. ACCAAACA  0.208
121. CGTGCGAA  0.214
122. GTTTACTA  0.224
123. GTATCGGA  0.229
124. AATCGTGC  0.229
125. AGATCTCG  0.235
126. ATCGTTAG  0.239
127. AATCGTAG  0.241
128. TCCTACGA  0.256
129. ATCGTTAC  0.264
130. ATGTAAAC  0.27
131. GATCGTTA  0.291
132. CATCGTAG  0.295
133. ATTTACGG  0.297
134. ACGAACCC  0.301
135. CATTACGA  0.316
136. CTTTACGC  0.332
137. AACAAACG  0.353
138. CTCGTTAC  0.36
139. AATCGTAA  0.368
140. ACATTCGT  0.375
141. ACGAACCA  0.376
142. GTATAGCA  0.377
143. ACGAACCG  0.378
144. TATCGTAA  0.384
145. CACAAACG  0.387
146. CATCGTAA  0.389
147. GATCGTAA  0.396
148. ACCAAACG  0.4
149. AACGACAA  0.402
150. CGCAAACG  0.412
151. AACGACAG  0.419
152. GTATCGTA  0.423
153. ATATCGTA  0.427
154. AACGACAC  0.428
155. CTATCGTA  0.43
156. AATCGTAC  0.43
157. CCCAAACG  0.431
158. AACGACAT  0.432
159. ATCGTTAA  0.435
160. AATCGTAT  0.44
161. GATCGTAC  0.442
162. ATTTACGA  0.45
163. CATCGTAC  0.454
164. TACGACAA  0.46
165. ACCTCGTA  0.462
166. CCCTCGTA  0.465
167. GTCGTTAA  0.465
168. CTCGTTAA  0.466
169. TCGTACGA  0.471
170. GTTTACGA  0.471
171. CTTTACGA  0.471
172. GCCTCGTA  0.473
